A selection: hits, their analogues and other compounds. The true share with any hit is near 2.2%.
Ba/F3 V617F tox – reduce viability of Ba/F3 cells dependent on JAK2V617F; inhibition, % at 5.6 µM; 220,000 compounds, 1.1% hits; Ba/F3 EpoR-JAK2V617F viability, ATP luminescence;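 active = inhibition above the campaign mean plus 3 SD over all tested compounds, cut at about 24% in these data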;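 also: cytokine-independent growth of Ba/F3 cells driven by EpoR plus mutant JAK2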
KLF5 inh – kruppel-like factor 5 inhibition. DLD-1 KLF5 promoter-luciferase reporter, luminescence. inhibition, % at 5 µM. 290,000 compounds, 0.23% hits;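 active = inhibition above a per-plate limit of that plate's mean compound inhibition plus 3 SD, cut at about 60% in these data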;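 also: higher means less KLF5 promoter-driven luciferase light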
BaF3 parental – reduces parental Ba/F3 cell viability, JAK2V617F counter-screen; CellTiter-Glo ATP luminescence; 220,000 compounds, 1.1% hits; AID 1486; inhibition, % at 5.6 µM;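 active = inhibition above a per-campaign cutoff, the mean inhibition of all tested compounds plus 3 SD, cut at about 27% in these data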
IEC-6 cytotox – IEC-6 cytotoxicity, counter-screen for KLF5 inhibitors. luminescence viability. inhibition, % at 5 µM. 290,000 compounds, 0.78% hits. AID 1825; in the data active = inhibition above about 22%
aSyn 5UTR inh – MLPCN primary screen, SNCA 5' untranslated region; alpha-synuclein 5'UTR reporter, inhibitor activity; inhibition, % (tested at 7.5 µM); 300,000 compounds, 0.82% hits; AID 1813; in the data active = inhibition above about 60%;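 also: H4 neuroglioblastoma cells stably carrying SNCA 5'UTR luciferase fusion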
APP 5UTR inh – APP translation inhibition; AID 1285; inhibition, % at 2 µM; SH-SY5Y APP 5'UTR-luciferase reporter, luminescence; 190,000 compounds, 0.82% hits;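 active = inhibition above a set limit, derived from the sample mean plus 3 SD, cut at about 45% in these data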
Large screens that a line does not name were inactive.

Cc1cc(C)n2nc(C(=O)OCC(=O)N3CC(C)CC(C)C3)nc2n1 (centres undefined)	none (no result: Ba/F3 V617F tox, KLF5 inh, BaF3 parental, IEC-6 cytotox, APP 5UTR inh)
Cc1cc(C)c(S(=O)(=O)Nc2ccc(Cl)cn2)c(C)c1	none (no result: Ba/F3 V617F tox, BaF3 parental, APP 5UTR inh)
CC(C)C[C@H](N)c1nnc(SCC(=O)Nc2ccc(Br)cc2)o1	none (no result: Ba/F3 V617F tox, BaF3 parental, APP 5UTR inh)
CCOC(=O)CCS(=O)(=O)c1nc(-c2ccccc2)cc(C(F)(F)F)n1	Ba/F3 V617F tox 39.2
COc1ccc(OC)c(NC(=O)CN(c2ccc(C)cc2)S(=O)(=O)c2c(C)noc2C)c1	none
Cc1ccccc1-c1nc(CN2CCC(C(=O)NCCCN3CCCC3)CC2)c(C)o1	none
CC(C)[C@H](NC(=O)N1c2ccccc2NC(=O)[C@@H]1C(C)C)C(=O)N[C@@H](Cc1c[nH]c2ccccc12)C(=O)O	none (no result: Ba/F3 V617F tox, BaF3 parental, APP 5UTR inh)
Cc1cccc2sc(N(CCCN(C)C)C(=O)CN3C(=O)c4ccccc4C3=O)nc12	none
Cc1cccc(NC(=O)C(CCC(N)=O)NC(=O)OCc2ccccc2)c1 (centres undefined)	none (no result: Ba/F3 V617F tox, BaF3 parental, APP 5UTR inh)
CCOC(=O)CS(=O)(=O)c1nc(-c2ccccc2)cc(C(F)(F)F)n1	Ba/F3 V617F tox 78.6, IEC-6 cytotox 27.8, APP 5UTR inh 56.9
COc1ccc(S(=O)(=O)Nc2cc(C)on2)cc1	none (no result: Ba/F3 V617F tox, BaF3 parental, APP 5UTR inh)
Nc1[nH]c(=O)nc(Nc2ccccc2)c1N=O	none (no result: Ba/F3 V617F tox, KLF5 inh, BaF3 parental, IEC-6 cytotox, APP 5UTR inh)
CNC(=O)COc1ccc(S(=O)(=O)Nc2ccc(OC)cc2)cc1	BaF3 parental 90
CCc1nn(CC(=O)Nc2ccc(Br)c(C)c2)c(=N)s1	none
COc1ccc2cc[nH]c2c1	aSyn 5UTR inh 70.8
COc1ccc(CCNC(=S)N2CCC(C(=O)c3ccc(F)cc3)CC2)cc1OC	APP 5UTR inh 48
Cc1cccc(COC(=O)C(Cc2ccccc2)NC(N)=O)c1 (centres undefined)	none (no result: Ba/F3 V617F tox, BaF3 parental, APP 5UTR inh)
CC(=O)Nc1cccc(NC(=O)CSc2nnnn2-c2ccc3c(c2)OCO3)c1	none (no result: aSyn 5UTR inh, APP 5UTR inh)
COc1ccccc1CCNC(=O)CSc1nnc2ccc(-c3ccncc3)nn12	none
O=[N+]([O-])c1ccc2[nH]c3nc4ccccc4nc3c2c1	Ba/F3 V617F tox 36.3, BaF3 parental 42.8 (no result: APP 5UTR inh)
Cc1cccc(N=N/C(=C\O)C(=O)c2cccs2)c1	none
O=C(Nc1cc(-c2nc3ncccc3o2)ccc1Cl)c1cccs1	none (no result: Ba/F3 V617F tox, BaF3 parental, APP 5UTR inh)
COc1nc(-c2ccccc2)cc(-c2ccc3c(c2)OCO3)c1C#N	aSyn 5UTR inh 64.4 (no result: APP 5UTR inh)
O=c1[nH]c(=O)n(-c2ccccc2)c2c1C(C(F)(F)F)(C(F)(F)F)N=C(C1CCCCC1)N2	BaF3 parental 40
CC(C)Cn1c(=O)c2ccccc2n2c(CCC(=O)O)nnc12	none (no result: Ba/F3 V617F tox, BaF3 parental, APP 5UTR inh)
Cc1ccc(-c2cc[n+](Cc3ccccc3)cc2)cc1	Ba/F3 V617F tox 85, BaF3 parental 73 (no result: aSyn 5UTR inh)
Cc1ccccc1C(=O)Nc1nnc(-c2ccco2)s1	aSyn 5UTR inh 65
CCOC(=O)c1[nH]c(C)c(C(=O)OC)c1C	none (no result: APP 5UTR inh)
COC1=C(Nc2ccc(O)cc2)C(=O)c2ccccc2C1=O	none
O=C(Nc1ncc(Cc2ccc(SC(F)F)cc2)s1)c1ccc(OC(F)F)cc1	APP 5UTR inh 94.2
CC(C)COC(=O)/C(C#N)=C/c1cn(Cc2ccccc2)c2ccccc12	aSyn 5UTR inh 80
COCC1=C(C(=O)OC)C(c2cccs2)n2ncnc2N1 (centres undefined)	none (no result: APP 5UTR inh)
O=C(CNc1ccc2c(c1)OCO2)N/N=C\c1cn(Cc2ccccc2)c2ccccc12	aSyn 5UTR inh 81
c1ccc(-c2nnc(-c3ccccn3)s2)nc1	aSyn 5UTR inh 78.4 (no result: APP 5UTR inh)
O=C(CC1(O)C(=O)N(CCc2ccccc2)c2ccccc21)c1ccccn1 (centres undefined)	none
O=Cc1cc(CCC(=O)O)ccc1O	none (no result: Ba/F3 V617F tox, BaF3 parental, APP 5UTR inh)
COc1ccc(C(=O)Nc2cc(OC)cc(OC)c2)cc1	BaF3 parental 69
Oc1nc(Nc2ccc(F)cc2)sc1/C=C1\C=Nc2ccccc21	none (no result: APP 5UTR inh)
CN1CCN(c2ccc([N+](=O)[O-])cc2C(=O)c2ccc(Br)cc2)CC1	aSyn 5UTR inh 67, APP 5UTR inh 69
CCN(CC)c1ccc(/C=N/n2c(-c3ccccc3Br)n[nH]c2=S)cc1	aSyn 5UTR inh 78 (no result: APP 5UTR inh)
CCN(CC)S(=O)(=O)c1ccc(Oc2ccc(S(=O)(=O)N(CC)CC)cc2)cc1	Ba/F3 V617F tox 33, BaF3 parental 40
O=C(Nc1nc2ccccc2[nH]1)C1CCCO1 (centres undefined)	none

Source: PubChem (several laboratories)
